Screening data from PubChem BioAssay.
A selection: hits, their analogues and other compounds. The true share with any hit is near 3.6%.
TRHR agonist – agonists of human TRH receptor | P34981 | TRHR cells, calcium flux fluo-8, FDSS agonist mode | activation, % at 2 µM | 360,000 tested, 0.18% active | AID 493084
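Steps: seed TRHR cells overnight; add fluo-8 no-wash Ca dye, RT 30 min–1.5 h; record 10 s baseline; pin-transfer compounds; monitor fluorescence 1 cycle/s for the agonist window. Calcium increases flag candidate agonists.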
TRHR enhancer – allosteric enhancers of human TRH receptor; P34981; TRHR cells, fluo-8 calcium fluorescence, EC20 TRH enhancement; enhancement, % at 2 µM; 360,000 tested, 0.66% active; in the data active = enhancement above about 30%
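TRHR-expressing cells loaded with fluo-8 calcium dye were read kinetically (ex 480/em 530) during compound addition, then stimulated with an EC20 of TRH (10 nM final). Enhancement of the Gq-mediated intracellular calcium response was scored.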
D1 agonist – agonists of human D1 dopamine receptor; P21728; HEK293 T-REx D1 cells, calcium flux, agonist mode; activation, % at 2 µM; 360,000 tested, 1% active; AID 504660
Target sequence (P21728 whole entry, looked up): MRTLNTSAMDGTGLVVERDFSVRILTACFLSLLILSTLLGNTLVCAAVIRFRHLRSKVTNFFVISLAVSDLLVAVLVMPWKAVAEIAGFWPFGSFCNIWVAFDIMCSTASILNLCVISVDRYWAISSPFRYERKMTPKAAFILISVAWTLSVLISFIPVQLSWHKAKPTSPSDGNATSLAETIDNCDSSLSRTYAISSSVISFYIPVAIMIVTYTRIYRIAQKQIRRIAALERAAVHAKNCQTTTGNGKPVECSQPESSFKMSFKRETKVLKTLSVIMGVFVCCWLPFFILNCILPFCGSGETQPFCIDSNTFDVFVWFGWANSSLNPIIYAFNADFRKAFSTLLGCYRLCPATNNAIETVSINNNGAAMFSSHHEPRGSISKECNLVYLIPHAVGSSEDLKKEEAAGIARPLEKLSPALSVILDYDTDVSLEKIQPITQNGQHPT
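Tetracycline-induced HEK293 TREx D1 cells, force-coupled to calcium signalling, were dye-loaded with a no-wash calcium kit. Compound was pin-added after a 10 s baseline. Fluorescence was read kinetically at 1 cycle/s for 180 s, with calcium rises flagged as agonism.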
D1 antagonist – antagonists of human D1 dopamine receptor; P21728; AID 504652; activity change, negative = inhibition, % at 10 µM; 360,000 tested, 3.2% active; HEK293 TREx D1 cells, calcium flux, dopamine EC80; stronger effect = lower value; in the data active = activity change below about -30%
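After overnight tetracycline induction at 30 C, force-coupled D1 HEK293 cells took up a no-wash calcium dye at room temperature. Compounds were added and monitored 180 s, and the response to EC80 dopamine was then recorded.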
D1 potentiator – enhances dopamine response at the human D1 receptor | 360,000 tested, 0.036% active | HEK293 TREx D1 cells, calcium flux, dopamine EC20 potentiation | AID 504651 | potentiation, % at 10 µM | P21728; in the data active = potentiation above about 30%
LDHA inh – inhibitors of human lactate dehydrogenase A. P00338. purified LDHA, NADH/diaphorase-resazurin fluorescence; stronger effect = lower value. activity change, % (values are at about 110 or 230 µM). 480,000 tested, 0.15% active; in the data active = activity change below about -30%
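Human LDH5 (2 nM) was incubated with 0.06 mM NADH and 0.2 mM pyruvate for 5 min at room temperature in Tris pH 7.4. Remaining NADH was coupled through diaphorase/resazurin, and resorufin fluorescence was read at 0 and 20 min.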
Numbers stand for hits; – = inactive; · = no result shown. Cut-off read from the data, not from the text of the source, unless noted: active = activation above about 30%; inactive = the rest.

SMILES	TRHR agonist	TRHR enhancer	D1 agonist	D1 antagonist	D1 potentiator	LDHA inh
CC(=O)Nc1ccc(NS(=O)(=O)c2cc(Br)cc3c2N(C(=O)C2CC2)CC3)cc1	–	–	–	–	–	–
CCNC(=O)COC(=O)c1c(C)c(-c2ccccc2)nc2ccccc12	·	·	·	·	·	–
CC1CCCN(c2nc(-c3cccnc3)nc3scc(-c4ccccc4)c23)C1 (stereo unspecified)	–	–	–	–	–	–
Cc1ccc(OCC(=O)Nc2ccc(-c3nc4ccc(C)cc4o3)cc2)cc1	–	–	–	–	–	–
Cc1ccc(C(=O)NCc2ccc3c(c2)CCO3)cc1C	–	–	–	-48	–	–
O=C(NCCCN1CCCC1=O)c1cccc(NS(=O)(=O)c2ccc(Br)cc2)c1	–	33	–	–	–	–
O=S(=O)(Nc1ncccn1)c1ccc(NC(=S)Nc2ccc(Cl)cc2)cc1	–	–	–	–	–	–
O=C(NCc1ccccc1F)C1CCCN(c2cnccn2)C1 (stereo unspecified)	–	–	–	-34.8	–	–
CCCC12CN3CC(C)(CN(C1)C3c1cn(C)c3ccccc13)C2=O (stereo unspecified)	–	–	–	–	–	–
COc1ccc(-c2cc3onc(-c4c(Cl)cccc4Cl)c3c(=O)n2C)cc1	–	–	–	-33	–	–
CCNc1nc(Oc2ccc(C(=O)OC)cc2)nc(N(C)C)n1	–	–	–	-31	–	–
Cc1ccn2cc(-c3cccc(S(=O)(=O)N4CCCC4)c3)nc2c1	–	–	–	–	–	–
COc1ccc(CNc2nc(-c3ccco3)nn2C(=O)c2ccccc2C)cc1	–	–	–	-36	–	–
CCC(C)NC(=O)CSc1nc2ccccc2c(=O)n1Cc1ccc(OC)cc1 (stereo unspecified)	–	32	–	–	–	–
COc1ccc(S(=O)(=O)NC2CCc3ccccc32)cc1OC (stereo unspecified)	–	–	–	-37	–	–
COc1ccc(S(=O)(=O)c2c(O)c3ccc(C(=O)NCc4ccccc4)cc3[nH]c2=O)cc1	–	–	–	–	–	–
O=C(c1ccc2ncsc2c1)N1CCN(c2nc3c(F)cccc3s2)CC1	·	·	·	·	·	–
Oc1c(Br)cc(Br)cc1-c1nc2ccccc2s1	–	–	–	-30	–	–
CN1CCN(c2ccc(NC(=O)c3ccco3)cc2Cl)CC1	–	–	–	-38	–	–
CC(C)(C)n1nnnc1SCc1csc(Nc2ccccc2)n1	·	·	·	·	·	–
Cc1ccc(S(=O)(=O)NC(C)C(=O)OCC(=O)N(C)c2ccccc2)cc1 (stereo unspecified)	–	–	–	-31	–	–
CCC(CC)C(=O)n1ccn(S(=O)(=O)c2ccc(C)cc2)c1=O	·	·	·	·	·	–
Cc1ccc2[nH]c(C(=O)O)cc2c1	·	·	·	·	·	–
C#CCOc1ccc2ccccc2c1/C=C(\C#N)c1ccc(Cl)cc1	·	·	·	·	·	–
CC(Nc1ccc(N)cc1Cl)c1ccccc1 (stereo unspecified)	·	·	·	·	·	–
SMILES	TRHR agonist	TRHR enhancer	D1 agonist	D1 antagonist	D1 potentiator	LDHA inh
COc1ccc(S(=O)(=O)c2c(Nc3c(C)cccc3C)sc(C(=O)c3ccc(F)cc3)c2N)cc1	–	–	52	–	–	–
CC1S/C(=N/N=C/c2ccco2)N(Cc2ccccc2)C1=O (stereo unspecified)	–	–	–	-40	–	–
CCNC(=S)N(Cc1ccccc1)Cc1nc2ccccc2c(=O)[nH]1	–	–	–	-30.6	–	–
Cc1nc(SCCOc2ccccc2)[nH]c(=O)c1Cc1ccccc1	–	–	–	–	–	–
CC(NC(=O)c1cc2cc(F)ccc2[nH]1)c1ccccc1 (stereo unspecified)	–	–	–	-55	–	–
O=C(NN=C1C2CC3CC(C2)CC1C3)c1ccc(Br)cc1	·	·	·	·	·	–
c1ccc2[nH]c(-c3ccc4c(c3)CCCC4)cc2c1	·	·	·	·	·	–
O=C(CCn1c(=O)c2ccccc2n(Cc2cccc([N+](=O)[O-])c2)c1=O)N1CCc2ccccc2C1	–	–	–	–	–	–
O=C(c1sc2cc(Cl)ccc2c1Cl)N(Cc1ccccc1)C1CCS(=O)(=O)C1 (stereo unspecified)	·	·	·	·	·	–
COC(=O)C1(c2ccccc2)NC(c2ccc(O)cc2)C2C(=O)N(c3ccc4c(c3)OCO4)C(=O)C21 (stereo unspecified)	–	–	–	-56	–	–
COc1ccc(Nc2cc(C(=O)NCCCN(C)Cc3ccccc3)c3ccccc3n2)cc1	–	–	43	-46	–	–
COc1ccccc1NC(=O)c1ccc(NC(=O)c2ccccc2SCC2CCCO2)cc1 (stereo unspecified)	·	·	·	·	·	–
O=C(OCCN1C(=O)c2cccc3c(N4CCOCC4)ccc(c23)C1=O)c1cccc(Cl)c1	35	–	83	–	–	–
COc1cccc(NC(=O)N2CCN(c3cccc(C)c3)C(C)C2)c1 (stereo unspecified)	–	–	–	-83	–	–
Cc1nn(CCCC(=O)NCc2ccccc2)c(=O)c2cc3sccc3n12	–	–	–	-32	–	–
Cc1cc(NCc2ccccc2)nc(N2CCOCC2)n1	–	–	–	-91.4	–	–
CCn1cc(C(=O)NC(C)C2CC3CCC2C3)cn1 (stereo unspecified)	–	31.1	–	–	–	–
O=C(Nc1ccc(NC(=O)c2ccco2)cc1)c1ccco1	–	31	–	–	–	–
CCOCCCNCc1ccc(C(C)C)cc1	·	·	·	·	·	–
O=C(Nc1cccnc1)Nc1cc(Cl)cc(Cl)c1	–	–	–	-33	–	–
Clc1c(/C=N/Nc2ccccc2)sc2ccccc12	·	·	·	·	·	–
CCCC(=O)N1CCN(c2ccc(NC(=O)c3ccc(Br)o3)cc2)CC1	–	–	–	-43	–	–
FC(F)(F)c1nnc2ccc(N3CCCC3)nn12	–	–	–	–	–	–
CN(C)c1oc(-c2ccccc2)nc1S(=O)(=O)c1ccc2c(c1)OCCO2	·	·	·	·	·	–
O=C(CN1CCN(C(=O)c2cc(C3CC3)nc3ccccc23)CC1)NC1CC1	·	·	·	·	·	–
SMILES	TRHR agonist	TRHR enhancer	D1 agonist	D1 antagonist	D1 potentiator	LDHA inh
CCOC(=O)c1sc(NC(=O)c2ccc(Cl)s2)cc1C	–	–	–	–	–	–
COc1ccc2[nH]c(=O)c(CN(Cc3cccs3)C(=S)Nc3cccc(C)c3)cc2c1	–	–	–	-32	–	–
Cc1nnc(-c2ccccc2)nc1N1CCOCC1	–	–	–	–	–	–
CCn1nnc2cc(C(=O)Nc3nc(-c4ccc5c(c4)CCC5)cs3)ccc21	·	·	·	·	·	–
Cc1ccc(CC(NC(=O)c2ccccc2)C(=O)NCC(=O)O)cc1 (stereo unspecified)	–	35.4	–	–	–	–
Clc1ccc(NC2(c3nnnn3-c3ccccc3)CCCCC2)cc1	·	·	·	·	·	–
c1ccc(-c2nc(N3CCOCC3)c3ccccc3n2)nc1	–	–	–	-34	–	–
